Most compounds without a hit are left out; they make up all but 2.9% or so of the library.
S2 tox: viability counter-screen for ATXN expression inhibitors | S2 cells (HEK-293 line with an ATXN2-luciferase reporter) viability, CellTiter-Fluor protease fluorescence, 24 h | Potency, µM (series often up to 56.7 µM), usual class: cytotoxic | 0.49% of 400,000 active; also: nearly all actives have a fitted effect of over 40% in size
Nrf2 ARE act: activates Nrf2 signaling | AREc32 ARE-luciferase reporter (MCF7-derived line), luminescence, 24 h | Potency, µM (top dose mostly 46.1 µM), for the others: at the top dose activation, hits mostly activators | AID 624171 | 0.31% of 410,000 active; also: % of control where 0% means no effect; nearly all actives have a fitted effect of over 65% in size
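Each well held 1000 AREc32 cells, which were incubated with compound for 24 hr at 37 deg C after overnight attachment, and ARE reporter activity was quantified by firefly luciferase luminescence.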
A549 viability: kills or reduces viability of A549 cells in Nrf2 counter-screen; A549 ARE-Fluc cells, CellTiter-Fluor viability, 18-24 h; Potency, µM (doses to about 46 µM), for inactives: at the top dose activity change, negative = cytotoxicity, most hits filed as inhibitors; 0.16% of 390,000 active; AID 504648; also: % is scaled to controls: 0 for no effect and ±100 for the full control effect
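Cytotoxicity counterscreen: CellTiter-Fluor fluorescence was measured in A549 ARE_Fluc cells after 18-24 h of compound exposure in a concentration series. The subsequent BugLite luminescent read reports ARE-luciferase activity.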
ATXN2 expr inh: ATXN2 expression inhibition. 0.72% of 360,000 active. HEK-293 ATXN2-luciferase reporter, luminescence, 24 h. AID 1745845. Potency, µM (titrated, usually from 57 µM), for inactives: at the top dose activity change, negative = inhibition, most hits filed as inhibitors; also: % is scaled to controls: 0 for no effect and ±100 for the full control effect; nearly all actives have a fitted effect of over 55% in size
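ATXN2-luciferase reporter cells (luciferase flanked by upstream and downstream ATXN2 gene portions) were treated 24 h at 37 °C with compounds at up to 57 uM. SteadyGlo luminescence gave expression; GF-AFC fluorescence gave viability.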
Nrf2 inh: blocks Nrf2 signaling; Potency, µM (top dose mostly 46 µM), inactives show at the top dose activity change, negative = inhibition, most hits filed as inhibitors; A549 ARE-Fluc reporter, luciferase luminescence, 18-24 h; 2.1% of 360,000 active; AID 504444; also: % is scaled to controls: 0 for no effect and ±100 for the full control effect; nearly all actives have a fitted effect of over 60% in size
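A549 ARE_Fluc cells, 5000/well, 5% FBS OPTI-MEM; compounds in dose-response, 18-24 h at 37 °C/5% CO2; CellTiter-Fluor viability read (Ex 405/Em 525), then BugLite luciferase luminescence = Nrf2 activity.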
* hit, by the source's call; i = inactive; ? = inconclusive; . = not tested or not shown. Calls follow the shape of the dose curve; as a rule, active = well fitted curve in the direction sought with a large enough effect; inconclusive = small, poorly fitted or top-dose-only effect, or another doubt; inactive = no such curve, though single readings can be large; an effect the other way counts as inactive or inconclusive. Potency is read from the fitted curve at half-maximal effect.

SMILES | S2 tox | Nrf2 ARE act | A549 viability | ATXN2 expr inh | Nrf2 inh
Cc1cc(=O)n(Cc2ccccc2)c(O)c1C#N | i | 0% | 4% | -6% | -9%
COc1ccc(C2=Nn3c(nnc3-c3ccccc3Cl)SC2)cc1OC1CCCC1 | ? | -1% | -17% | ? | 16µM*
COc1ccc(S(=O)(=O)Nc2ccccc2-c2nnn(CC(=O)Nc3ccccc3OC)n2)cc1 | i | 0% | ? | -7% | ?
CCOC(=O)N1CCC(Nc2ncnc3c2cnn3-c2ccccc2)CC1 | i | 3% | -11% | 5% | 16µM*
CC1=C(C(=O)Nc2ccccc2)C(C(C)C)n2nc(SCc3ccccc3C)nc2N1 (configuration not stated) | i | 0% | 0% | 13% | -2%
CCOc1ccc2c(ccc(/C=C/c3cc(C)c4cccnc4c3O)[n+]2C)c1 | 7.5µM* | -2% | ? | ? | ?
COC(=O)c1sccc1NC(=O)c1cccc(F)c1 | i | 10µM* | -6% | 7% | 7%
COC(=O)[C@@H]1CCCN1C(=O)c1cnn(-c2nccc(-c3cc(C)sc3C)n2)c1C1CC1 | i | . | . | . | .
CCN1/C(=C/C(C)=C/c2sc3ccccc3[n+]2CC)Sc2ccccc21 | 5.6µM* | -2% | 21µM* | ? | 8.2µM*
Oc1ccc(C[C@H]2CN([C@@H](Cc3ccccc3)CN3CCCC3CN3C(=S)NC[C@@H]3Cc3ccccc3)C(=S)N2CC2CCCCC2)cc1 (some centres not stated) | ? | -1% | . | -33% | .
Cn1c(SCC(=O)Nc2ccccc2F)nc2c([nH]c3ccccc32)c1=O | . | 9% | -5% | . | .
Cc1ccc2c(c1)c1c(n2CC(O)Cn2c(C)nc3ccccc32)CCCC1 (configuration not stated) | 32µM* | -1% | 1% | ? | -5%
COc1ccccc1NC(=O)CSCC(=O)N1c2ccccc2CCc2ccccc21 | ? | 2% | ? | . | 18µM*
COc1ccc(-n2c(-c3cccc(OC)c3)nc(=S)c3c2CCCC3)cc1 | . | 3% | -12% | ? | 26µM*
O=C(c1cccc(N2CCCC2=O)c1)N1CCN(c2ccccc2)CC1 | i | -1% | 0% | 8% | 3%
O=C(Nc1ccc(N2CCCCCC2)cc1)c1cccc(S(=O)(=O)N2CCOCC2)c1 | ? | 0% | -3% | ? | 16µM*
COC(=O)c1sccc1NC(=O)c1c(F)c(F)c(F)c(F)c1F | ? | ? | 1% | ? | -11%
CCc1nnc(NC(=O)c2ccc(S(=O)(=O)N3CCCC(C)C3)cc2)o1 (configuration not stated) | i | -1% | -16% | -33% | ?
COc1ccc(S(=O)(=O)Nc2ccc3c(c2)N(C(C)=O)CCC3)cc1 | i | 0% | -9% | -11% | 12µM*
CCCN(Cc1ccccc1)C(=S)Nc1cccc(C(F)(F)F)c1 | i | 3% | 2% | . | 21µM*
NC1=C(Cl)C(=O)c2ccccc2C1=O | ? | -3% | ? | ? | 16µM*
C=C(C)CN(CC)c1nc(N)c2c(N)nc3c(c2c1C#N)CC(=O)N3C12CC3CC(CC(C3)C1)C2 | i | 13% | -17% | -8% | 13µM*
COc1ccc(CCC(=O)c2c(O)cc(O[C@@H]3O[C@H](CO)[C@@H](O)[C@H](O)[C@@H]3O[C@@H]3O[C@@H](C)[C@H](O)[C@@H](O)[C@@H]3O)cc2O)cc1O | . | . | . | -2% | .
NS(=O)(=O)c1ccc(NC(=O)COC(=O)C2(c3ccccc3F)CCCC2)cc1 | ? | 0% | ? | -16% | 21µM*
Cc1ccc(S(=O)c2ccc([N+](=O)[O-])c3nonc23)cc1 (configuration not stated) | ? | 18µM* | . | . | .
COc1ccc(NC(=O)COCc2cc(-c3cccs3)on2)cc1 | i | 7% | 11% | -12% | .
CCOC(=O)c1c(NC(=O)/C=C/c2ccc(OCC)c(OC)c2)sc2c1CCC2 | i | -1% | -3% | 2% | 7%
CCOC(=O)c1ccc(NC(=O)c2ccc(C)c(S(=O)(=O)N3CCOCC3)c2)cc1 | 28µM* | -2% | ? | 25µM* | ?
Clc1nc(NCc2cccs2)c2[nH]cnc2n1 | . | . | -2% | . | 23µM*
